Test results reported in PubChem BioAssay (NCI).
Compounds without any hit were thinned out: in the full panel of roughly 83,000, 20% have a hit.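 Note: values are percent growth. 100 is the growth of untreated cells, values between 100 and 0 indicate rising inhibition; between -100 and 0 indicates cell death.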 Unmarked numbers belong to inactive results. Calls of active or inactive are those of the source. How the source made its calls: active means growth percent below 10; inactive means the rest.

System: MDA-MB-468 breast
Assay: NCI-60 one-dose screen, 48 h (100 = growth as untreated, 0 = no growth, -100 = all killed)
Details: 10 µM unless noted

SMILES	growth
CCCNc1ccc(C2=NCCCN2)cc1	87.9%
COC(=O)C1(C)Cc2cc(OC(C)=O)c(OC(C)=O)cc2N1 (centres undefined)	-3.93% (active)
COc1ccc(/C=C/C(=O)/C=C/c2cc3ccc(Cl)cc3[nH]c2=O)cc1	87.2%
O=C(Nc1ccccc1S)c1ccccc1	115%
Nc1ccc(Cl)c2c(=O)c3ccccc3[nH]c12	34%
Cc1cc(=O)oc2cc(Oc3nc(Br)cn4c(Br)cnc34)ccc12	41.4%
CN1CCN(CC(=O)Nc2ccc3ncnc(Nc4ccc(Oc5cccc(C(F)(F)F)c5)c(Cl)c4)c3c2)CC1	-61.3% (active)
COc1ccc(OCC(CO)N2CCN(c3ccccc3)CC2)cc1 (centres undefined)	99.6%
COc1cc(C2CC(=O)Nc3c2c(C)nn3-c2nc3ccccc3[nH]2)c(OC)c2c1OCO2 (centres undefined)	36.7%
CS(=O)(=O)Nc1cncc(-c2ccc3ncnc(Nc4ccc(F)c(Cl)c4)c3c2)c1	-30.3% (active)
O=c1c2c(c3ccccc3n1-c1ccccc1)NC(=S)NC2c1ccc(Cl)cc1 (centres undefined)	115%
CSc1ccc(C(=O)C[n+]2cccc(C)c2)cc1	91.1%
CN(C)CCC(=O)C1CC1	104%
NS(=O)(=O)c1ccc(Nc2nc(Nc3ccccc3)nc(N3N=C(c4ccc(Cl)cc4)CC3c3ccc(Cl)cc3)n2)cc1 (centres undefined)	26.4%
CN1C(=O)N(C)C2(c3ccccc3)N(CC(=O)Nc3ccccc3O)C(=O)NC12c1ccccc1 (centres undefined)	104%
N#CC1=C(N)Oc2c(sc3c(F)cccc23)C1c1ccc([N+](=O)[O-])cc1 (centres undefined)	-41.6% (active)
Cc1nc2ccccc2c(/C=C/c2ccc(F)cc2)c1C(N)=O	107%
CCC[C@H](N[C@@H](C)C(=O)N1[C@H](C(=O)O)C[C@@H]2CCCC[C@@H]21)C(=O)OCC	101%
c1ccc(Nc2nc3c(s2)CCc2c[nH]cc2-3)nc1	83.6%
CC1(C)CC[C@]2(C(=O)Nc3ccccn3)CC[C@]3(C)C(=CC[C@@H]4[C@@]5(C)C/C(=C/c6ccncc6)C(=O)C(C)(C)[C@@H]5CC[C@]43C)[C@@H]2C1	19.2%
CCOC(=O)c1cc2c(n1Cc1ccccc1)-c1oncc1CC2	40.1%
O=C(CCc1nnc2sc(Cc3ccccc3Cl)nn12)c1nc2ncccc2[nH]1	95.9%
O=C(Cn1nnc2ccccc21)N/N=C/c1ccccc1F	90.8%
Cc1cc(N)c2ccccc2[n+]1CCCCCCCCCC[n+]1c(C)cc(N)c2ccccc21	-55.7% (active)
Cc1nc2sc(C(=O)Nc3cccc4ncccc34)c(N)c2cc1C(C)O (centres undefined)	44.9%
C#C[C@]1(O)CCC2C3CCc4cc(OC5CCCC5)ccc4C3CC[C@@]21C (some centres undefined)	69.1%
Cc1ccccc1NC(=O)c1sc2nc3c(cc2c1N)CCCC3	11.8%

SMILES	growth
CSc1nc(Nc2ccc(S(=O)(=O)Nc3ccon3)cc2)c(C#N)c(-c2ccc(Cl)cc2)n1	93.1%
COCCn1cc(-c2csc(-c3cn(C)c4ccc(Br)cc34)n2)c2cccnc21	54.8%
O=C(c1ccccc1)C(CN1CCOCC1)c1ccccc1 (centres undefined)	-68.7% (active)
C#Cc1cccc(Nc2nc3cc([N+](=O)[O-])ccc3nc2Nc2ccc(O)cc2)c1	27.1%
O=C1c2cc3c(cc2-c2c1c1ccc(F)cc1c(=O)n2C[C@H](O)[C@@H](O)[C@H](O)CO)OCO3	-45.2% (active)
COc1ccc2c(c1)c(CC(=O)O)c(C)n2C(=O)c1ccc(Cl)cc1	96.4%
C=CCN(/C=C1/C(=O)O[C@H](COC)[C@@]2(C)C1=C(O)C(=O)C1=C2[C@H](OC(C)=O)C[C@]2(C)C(=O)CC[C@@H]12)CC=C	-32.2% (active)
O=C(CS(=O)c1oc(-c2cccs2)nc1S(=O)(=O)c1ccc(Br)cc1)c1ccccc1 (centres undefined)	101%
[B-][N+](CC)(CC)c1ccccc1	104%
Cc1ccc(-c2nc3ccc(Cl)cn3c2NC2CCCCC2)o1	78.2%
N[C@@H](Cc1cn(-c2c3ccccc3nc3ccccc23)nn1)C(=O)O	96.8%
Clc1ccc2c(NCCCn3ccnc3)c3oc4ccccc4c3nc2c1	39.7%
C#Cc1cccc(NC(=O)C2CCCCN2C(=O)CCl)c1 (centres undefined)	-60.1% [8.25 µM] (active)
CC(C)(C)Nc1nc2c(OCCc3ccccc3)cccn2c1-c1cccc(Oc2ccccc2)c1	-12.7% (active)
CC(=O)/C(=C/c1ccc(Cl)cc1)C(=O)c1ccccc1	96.9%
O=C(O)c1nc(-c2ccccc2)oc1N1CCOCC1	99.8%
O=C(CN1CCOCC1)Nc1ccc2ncnc(Nc3ccc(Oc4cccc(F)c4)c(Cl)c3)c2c1	-17.1% (active)
C=C1N(C)c2ccc(Cl)cc2C1(C)C	5.23% (active)
Cc1ccc2c3c(c(=O)[nH]c2c1)C1(C(C#N)=C(N)O3)c2cc(Br)ccc2-c2ccc(Br)cc21	6.75% (active)
COc1cc(/C=C/C(=O)c2ccc(NC(=O)CSc3nnc(-c4cc(OC)c(OC)c(OC)c4)n3-c3ccccc3)cc2)cc(OC)c1OC	9.24% (active)
COc1ccc(-c2nc3sc(C)cn3c2/C=C/C(=O)c2cc(OC)c(OC)c(OC)c2)cc1	25.5%
c1ccc(-c2nnc(Nc3nnc(-c4ccccc4)s3)s2)cc1	107%
COC(=O)[C@]12CC[C@@H](C)[C@H](C)[C@@H]1C1=CC[C@@H]3[C@@]4(C)C(C=O)=C[C@@](C)(COC(=O)c5ccco5)[C@@H]4C(=O)C[C@@]3(C)[C@]1(C)CC2	9.8% (active)
Oc1cccc(Nc2nccc(-c3ccc4ccccc4c3)n2)c1	15.6%
N#Cc1c(Nc2ccccc2)nn2c(-c3ccc([N+](=O)[O-])cc3)ccnc12	106%
c1ccc(-c2nnc(-c3ccccn3)s2)nc1	23.5%
N#Cc1c(NC(=O)NCc2ccccc2)sc2c1CCCCC2	-25.9% (active)
